Assay results: PubChem BioAssay (Tox21)
Results filed as inconclusive are left out. The source made the active and inactive calls. Unless noted, the call rests on the fitted dose curve; in most records, active means well fitted curve in the direction sought with a large enough effect in the repeat runs; inconclusive means weak or mixed curves; inactive means no such curve, though single readings can be large; an effect the other way counts as inactive or inconclusive.

Tests used:
[1] = qHTS assay to identify aromatase inhibitors - cell viability counter screen (AID 743084);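 further: cells stimulated with testosterone during compound exposure; nearly all actives have a fitted effect of over 55% in size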
[2] = biological target: Aryl hydrocarbon receptor (Homo sapiens) (UniProt P35869); experiment: qHTS assay to identify small molecule that activate the aryl hydrocarbon receptor (AhR) signaling pathway (AID 743085);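 further: HG2L7.5c1 human HepG2 liver cells with stably integrated DRE-driven firefly reporter; series mostly up to about 70 µM; nearly all actives have a fitted effect of over 15% in size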
In short: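 A multiplexed format paired cell viability (CellTiter-Fluor fluorescence) with AhR-dependent luciferase output (ONE-Glo luminescence) in the same wells of HepG2 DRE-luc cells after 24 h compound exposure at 37C.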

[3] = biological target: Peroxisome proliferator-activated receptor gamma (Homo sapiens) (UniProt P37231); experiment: qHTS assay to identify small molecule agonists of the peroxisome proliferator-activated receptor gamma (PPARg) signaling pathway (AID 743094; active means well fitted activation curve with a large enough effect in the signal ratio in the repeat runs, not every such curve was filed as active; the % refers to the signal ratio)
In short: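 HEK293H PPARg-bla cells, 5 h settle at 37C/5% CO2; compound (DMSO) 17 h, 37C; B/G FRET substrate 1 h RT; fluorescence intensity read-out. qHTS format.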

[4] = qHTS assay to identify small molecule antagonists of the peroxisome proliferator-activated receptor gamma (PPARg) signaling pathway - cell viability counter screen (AID 743194); further: nearly all actives have a fitted effect of over 55% in size
In short: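 Viability was measured as CellTiter-Glo luminescence in GeneBLAzer PPARg UAS-bla HEK293H cells. These cells had been exposed 17 h at 37 C to compounds together with rosiglitazone at 50 nM final, with the beta-lactamase readout taken in the same wells.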

[5] = qHTS assay for small molecule agonists of the antioxidant response element (ARE) signaling pathway - cell viability counter screen (AID 743203; calls by dose curve; further: nearly all actives have a fitted effect of over 55% in size)
In short: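 Luminescence read-out (CellTiter-Glo, 30 min at room temperature) measured cell viability in the same wells as the ARE beta-lactamase reporter. HepG2 ARE-bla cells were treated with compounds for 16 hrs at 37C/5% CO2.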

[6] = qHTS assay for small molecule activators of the heat shock response signaling pathway - cell viability counter screen (AID 743209); further: nearly all actives have a fitted effect of over 50% in size
In short: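 HSE-bla HeLa; 1500 cells/well; overnight 37 C, 5% CO2; compound 5 h 37 C; LiveBLAzer B/G substrate 2.5 h RT; CellTiter-Glo 30 min RT; luminescence.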

[7] = qHTS assay for small molecule activators of the heat shock response signaling pathway (AID 743210; active means well fitted activation curve with a large enough effect in the signal ratio in the repeat runs, with a control signal flat, not every such curve was filed as active; the % refers to the signal ratio; further: series mostly up to about 63 µM)
In short: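 Compound exposure lasted 5 h at 37 C in HeLa cells carrying a heat-shock-element-driven beta-lactamase reporter. Read-out: fluorescence intensity after 2.5 h room-temperature loading with LiveBLAzer B/G FRET substrate.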

[8] = qHTS assay to identify small molecule antagonists of the peroxisome proliferator-activated receptor delta (PPARd) signaling pathway - cell viability counter screen (AID 743213); further: nearly all actives have a fitted effect of over 50% in size
In short: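 Same-well viability: cells pre-incubated 5 h, dosed with compound plus 300 nM L165041, kept 17 h at 37 C, FRET substrate 2 h RT, then CellTiter-Glo 30 min RT and luminescence.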

[9] = biological target: Peroxisome proliferator-activated receptor delta (Homo sapiens) (UniProt Q03181); experiment: qHTS assay to identify small molecule antagonists of the peroxisome proliferator-activated receptor delta (PPARd) signaling pathway (AID 743215; active means well fitted inhibition curve with a large enough effect in the signal ratio in the repeat runs, not every such curve was filed as active; the % refers to the signal ratio;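 further: cells stimulated with agonist L165041 at 300 nM final during compound exposure; series mostly up to about 62 µM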)
In short: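 HEK293H GeneBLAzer PPARd UAS-bla reporter cells; cpd + L165041 300 nM final, 17 h 37 C; LiveBLAzer B/G FRET substrate 2 h RT; fluorescence intensity read-out. Antagonist mode.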

[10] = qHTS assay to identify small molecule agonists of the farnesoid-X-receptor (FXR) signaling pathway - cell viability counter screen (AID 743218); further: nearly all actives have a fitted effect of over 45% in size
In short: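 Luminescence from CellTiter-Glo, read after 30 min at RT, reports viability of GeneBLAzer FXR-UAS-bla HEK 293T cells treated 16 h with compounds in the wells used for the beta-lactamase reporter.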

[11] = qHTS assay to identify small molecule antagonists of the farnesoid-X-receptor (FXR) signaling pathway - cell viability counter screen (AID 743221; active means well fitted cell-killing curve with a large enough effect in the repeat runs, not every such curve was filed as active; further: nearly all actives have a fitted effect of over 50% in size)
In short: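 Cytotoxicity is taken from ATP luminescence (CellTiter-Glo, 30 min, room temperature) in FXR-bla HEK 293T cells previously incubated 16 h at 37 C with compound and chenodeoxycholic acid at 50 uM final.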

[12] = biological target: Vitamin D3 receptor (Homo sapiens) (UniProt P11473); experiment: qHTS assay to identify small molecule antagonists of the vitamin D receptor (VDR) signaling pathway (AID 743223; active means well fitted inhibition curve with a large enough effect in the signal ratio in the repeat runs, not every such curve was filed as active; the % refers to the signal ratio)
In short: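 Quantitative HTS in VDR-bla reporter cells stimulated with 1alpha,25-dihydroxyvitamin D3, 3 nM final. Compound exposure 16 h, 37C, 5% CO2. Read-out: beta-lactamase FRET substrate fluorescence, 2 h RT.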

[13] = qHTS assay for small molecule agonists of the antioxidant response element (ARE) signaling pathway (AID 743202; active means well fitted activation curve with a large enough effect in the signal ratio in the repeat runs, not every such curve was filed as active; the % refers to the signal ratio)
In short: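 After 16 hours of compound treatment at 37 C, HepG2 cells with a stably integrated ARE-driven beta-lactamase reporter were loaded 2 hours at room temperature with LiveBLAzer B/G FRET substrate and fluorescence intensity measured.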

[14] = qHTS assay to identify small molecule agonists of the peroxisome proliferator-activated receptor delta (PPARd) signaling pathway - cell viability counter screen (AID 743211); further: nearly all actives have a fitted effect of over 55% in size
In short: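 Tox21 library compounds, delivered in DMSO, were incubated 17 h with PPARd-bla HEK293H cells; cytotoxicity was taken from CellTiter-Glo luminescence read 30 min after reagent addition.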

[15] = biological target: Peroxisome proliferator-activated receptor delta (Homo sapiens) (UniProt Q03181); experiment: qHTS assay to identify small molecule agonists of the peroxisome proliferator-activated receptor delta (PPARd) signaling pathway (AID 743212; calls by dose curve)
In short: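 Beta-lactamase reporter readout: a ratiometric FRET signal from the LiveBLAzer substrate after 2 h at room temperature. Compound exposure at 37 °C in PPARδ-bla HEK293H cells driven by an upstream activator sequence.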

[16] = biological target: Bile acid receptor (Homo sapiens) (UniProt Q96RI1); experiment: qHTS assay to identify small molecule antagonists of the farnesoid-X-receptor (FXR) signaling pathway (AID 743217; active means well fitted inhibition curve with a large enough effect in the signal ratio in the repeat runs, not every such curve was filed as active; the % refers to the signal ratio)
In short: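 Read-out: beta-lactamase FRET fluorescence (LiveBLAzer B/G substrate, 2 h, room temperature) in GeneBLAzer FXR-UAS-bla HEK 293T cells. Compounds were co-dosed with 50 uM chenodeoxycholic acid (final) and incubated 16 h at 37 °C.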

[17] = biological target: Bile acid receptor (Homo sapiens) (UniProt Q96RI1); experiment: qHTS assay to identify small molecule agonists of the farnesoid-X-receptor (FXR) signaling pathway (AID 743220; active means well fitted activation curve with a large enough effect in the signal ratio in the repeat runs, not every such curve was filed as active; the % refers to the signal ratio)
In short: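 FXR-UAS-bla HEK 293T cells carrying a UAS-driven beta-lactamase reporter were plated for 5 h at 37C/5% CO2, then exposed to DMSO-dissolved Tox21 10K compounds for 16 h at 37C. A LiveBLAzer B/G FRET substrate was loaded for 2 h at room temperature before fluorescence reading.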

[18] = biological target: Vitamin D3 receptor (Homo sapiens) (UniProt P11473); experiment: qHTS assay to identify small molecule agonists of the vitamin D receptor (VDR) signaling pathway (AID 743222; calls by dose curve)
In short: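 Beta-lactamase reporter readout (LiveBLAzer B/G FRET, 2 h RT) in VDR-bla cells after 16 h compound treatment at 37C, 5% CO2; cells pre-incubated 4 h before pin transfer of DMSO solutions.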

[19] = qHTS assay to identify small molecule that activate the aryl hydrocarbon receptor (AhR) signaling pathway - cell viability counter screen (AID 743086);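 further: HepG2 liver cells carrying the AhR DRE luciferase reporter; series mostly up to about 70 µM; nearly all actives have a fitted effect of over 45% in size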
In short: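 Cytotoxicity counter screen: CellTiter-Fluor signal (30 min, 37 C) in 4000 HepG2 cells/well carrying the DRE-luciferase reporter, following 24 h compound exposure at 37 C.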

[20] = biological target: Peroxisome proliferator-activated receptor gamma (Homo sapiens) (UniProt P37231); experiment: qHTS assay to identify small molecule antagonists of the peroxisome proliferator-activated receptor gamma (PPARg) signaling pathway (AID 743191; calls by dose curve; further: series mostly up to about 63 µM; nearly all actives have a fitted effect of over 30% in size)
In short: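 Beta-lactamase reporter under UAS control in HEK293H PPARg-bla cells; compound treatment 17 h at 37C. Read-out: fluorescence intensity after 1 h room-temperature incubation with LiveBLAzer B/G FRET substrate.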

Measured: Potency

Sequence of Aryl hydrocarbon receptor (Homo sapiens) (P35869 whole entry, looked up): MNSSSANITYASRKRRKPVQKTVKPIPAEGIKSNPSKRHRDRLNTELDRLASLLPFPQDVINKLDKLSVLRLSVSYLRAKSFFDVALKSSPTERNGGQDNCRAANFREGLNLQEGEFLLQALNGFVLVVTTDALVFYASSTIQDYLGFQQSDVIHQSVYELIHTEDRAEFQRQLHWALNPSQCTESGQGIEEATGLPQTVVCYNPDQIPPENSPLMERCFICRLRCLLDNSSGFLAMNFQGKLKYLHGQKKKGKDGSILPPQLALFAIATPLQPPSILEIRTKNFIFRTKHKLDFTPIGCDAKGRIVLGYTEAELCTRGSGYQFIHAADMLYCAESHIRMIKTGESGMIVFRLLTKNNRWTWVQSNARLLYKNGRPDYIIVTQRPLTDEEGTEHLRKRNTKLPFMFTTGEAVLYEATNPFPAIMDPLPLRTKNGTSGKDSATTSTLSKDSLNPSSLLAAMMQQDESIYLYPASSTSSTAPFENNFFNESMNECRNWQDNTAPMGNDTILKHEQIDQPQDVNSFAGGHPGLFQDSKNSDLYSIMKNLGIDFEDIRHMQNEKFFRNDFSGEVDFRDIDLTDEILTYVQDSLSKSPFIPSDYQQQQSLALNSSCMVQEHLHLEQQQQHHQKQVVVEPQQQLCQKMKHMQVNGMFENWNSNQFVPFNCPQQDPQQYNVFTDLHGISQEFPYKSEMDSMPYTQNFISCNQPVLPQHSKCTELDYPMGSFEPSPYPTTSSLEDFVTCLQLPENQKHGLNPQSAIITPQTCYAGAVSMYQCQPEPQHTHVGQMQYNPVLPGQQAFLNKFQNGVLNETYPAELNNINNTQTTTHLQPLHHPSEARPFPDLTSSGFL
Sequence of Vitamin D3 receptor (Homo sapiens) (P11473 whole entry, looked up): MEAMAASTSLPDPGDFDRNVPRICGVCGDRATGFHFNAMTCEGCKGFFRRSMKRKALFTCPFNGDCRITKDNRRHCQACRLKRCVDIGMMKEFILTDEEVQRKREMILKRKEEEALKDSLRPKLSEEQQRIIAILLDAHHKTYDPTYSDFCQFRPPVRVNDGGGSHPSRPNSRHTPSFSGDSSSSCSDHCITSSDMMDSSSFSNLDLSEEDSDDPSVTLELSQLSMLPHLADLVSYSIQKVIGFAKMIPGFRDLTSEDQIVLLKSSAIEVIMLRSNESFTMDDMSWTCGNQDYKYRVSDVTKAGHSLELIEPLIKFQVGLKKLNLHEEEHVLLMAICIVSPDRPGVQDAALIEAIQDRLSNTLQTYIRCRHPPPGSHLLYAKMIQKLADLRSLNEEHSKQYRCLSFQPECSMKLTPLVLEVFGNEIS
Sequence of Peroxisome proliferator-activated receptor delta (Homo sapiens) (Q03181 whole entry, looked up): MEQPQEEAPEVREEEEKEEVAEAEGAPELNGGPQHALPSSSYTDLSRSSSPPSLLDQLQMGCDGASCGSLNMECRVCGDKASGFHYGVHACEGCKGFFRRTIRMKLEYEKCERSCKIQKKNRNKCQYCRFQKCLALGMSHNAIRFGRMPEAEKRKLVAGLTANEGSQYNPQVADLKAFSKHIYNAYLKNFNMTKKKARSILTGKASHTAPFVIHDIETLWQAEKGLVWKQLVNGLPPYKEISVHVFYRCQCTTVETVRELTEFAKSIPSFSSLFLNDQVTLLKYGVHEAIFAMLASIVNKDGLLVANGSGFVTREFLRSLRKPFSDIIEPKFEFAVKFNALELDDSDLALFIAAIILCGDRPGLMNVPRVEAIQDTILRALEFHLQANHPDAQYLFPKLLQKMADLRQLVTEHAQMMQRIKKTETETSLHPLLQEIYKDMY
Sequence of Bile acid receptor (Homo sapiens) (Q96RI1 whole entry, looked up): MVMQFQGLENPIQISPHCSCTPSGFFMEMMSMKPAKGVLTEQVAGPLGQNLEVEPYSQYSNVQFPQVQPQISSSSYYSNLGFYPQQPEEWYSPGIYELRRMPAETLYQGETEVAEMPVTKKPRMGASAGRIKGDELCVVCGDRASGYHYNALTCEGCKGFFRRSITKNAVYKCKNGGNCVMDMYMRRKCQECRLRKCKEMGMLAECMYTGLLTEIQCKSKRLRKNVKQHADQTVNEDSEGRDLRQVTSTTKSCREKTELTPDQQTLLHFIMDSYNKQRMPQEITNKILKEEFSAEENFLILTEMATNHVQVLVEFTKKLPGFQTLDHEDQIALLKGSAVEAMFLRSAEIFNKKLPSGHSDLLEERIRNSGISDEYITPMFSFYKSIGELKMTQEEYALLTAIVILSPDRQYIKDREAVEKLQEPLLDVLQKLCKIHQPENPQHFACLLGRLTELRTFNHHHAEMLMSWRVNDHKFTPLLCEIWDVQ
Sequence of Peroxisome proliferator-activated receptor gamma (Homo sapiens) (P37231 whole entry, looked up): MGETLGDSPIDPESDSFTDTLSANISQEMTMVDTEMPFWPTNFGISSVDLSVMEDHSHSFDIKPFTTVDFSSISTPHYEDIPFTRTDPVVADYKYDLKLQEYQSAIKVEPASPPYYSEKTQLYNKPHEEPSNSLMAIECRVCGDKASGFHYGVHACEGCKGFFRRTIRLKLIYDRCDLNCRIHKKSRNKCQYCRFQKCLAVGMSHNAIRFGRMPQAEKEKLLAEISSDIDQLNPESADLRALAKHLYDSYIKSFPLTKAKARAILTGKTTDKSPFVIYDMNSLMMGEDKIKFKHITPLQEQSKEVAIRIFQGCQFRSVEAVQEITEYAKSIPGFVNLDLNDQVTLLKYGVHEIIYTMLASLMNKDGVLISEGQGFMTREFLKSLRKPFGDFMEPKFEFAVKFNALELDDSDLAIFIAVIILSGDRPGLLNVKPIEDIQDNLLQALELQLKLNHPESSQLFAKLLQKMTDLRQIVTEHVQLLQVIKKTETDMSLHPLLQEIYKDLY

CC(C)(O)CCCC1=CCC(C=O)CC1 (stereo not given)
not listed: [13] | [14] | [15] | [16] | [17] | [18] | [19] | [20]
inactive: all other assays above

O=C(O)P(=O)(O)O
not listed: [3] | [19] | [20]
inactive: all other assays above

CCCC(=O)OC
not listed: [2] | [9] | [13] | [15] | [16] | [17]
inactive: all other assays above

CCN1CCN(C(=O)N[C@@H](C(=O)N[C@@H]2C(=O)N3C(C(=O)O)=C(CSc4nnnn4C)CS[C@H]23)c2ccc(O)cc2)C(=O)C1=O
inactive: [1] | [3] | [20] | [4] | [5] | [6] | [7] | [14] | [9] | [10] | [11]

O=C(O)COc1ccc2ccccc2c1
not listed: [2] | [4] | [9] | [13] | [15] | [16] | [17]
inactive: all other assays above

CC(C)OC(=O)C(C(=O)OC(C)C)=C1SC=CS1
not listed: [7] | [13] | [16] | [17] | [19]
inactive: all other assays above

CC(C)(O)c1ccc(C(C)(C)O)cc1
inactive: [1] | [19] | [3] | [20] | [5] | [7] | [14] | [8] | [10] | [18]

CCCCCCCC(=O)N(C)C
not listed: [2] | [3] | [15] | [16] | [17]
inactive: all other assays above

O=C(O)Cc1c(Cl)ccc(Cl)c1Cl
not listed: [3] | [12] | [13] | [16] | [18] | [19]
inactive: all other assays above

CCCCS
not listed: [13] | [14] | [15] | [16] | [17] | [19] | [20]
inactive: all other assays above

CN(C)c1cc(NC(=O)CNC(C)(C)C)c(O)c2c1C[C@H]1C[C@H]3[C@H](N(C)C)C(=O)C(C(N)=O)=C(O)[C@@]3(O)C(=O)C1=C2O
not listed: [3] | [13] | [14] | [19]
inactive: all other assays above

COc1ccc(Cl)cc1C
not listed: [3] | [9] | [12] | [15] | [16] | [17] | [19] | [20]
inactive: all other assays above

O=S(=O)(O)c1cc(I)c(O)c2ncccc12
not listed: [2] | [12] | [13] | [16] | [17] | [18]
inactive: all other assays above

CCOc1ccccc1OCCN[C@H](C)Cc1ccc(OC)c(S(N)(=O)=O)c1
inactive: [1] | [2] | [4] | [13] | [5] | [6] | [7] | [14] | [10] | [18] | [12]

NNC(=O)CCCCC(=O)NN
not listed: [2] | [9] | [16] | [19]
inactive: all other assays above

CC(=O)c1ccc(O)c(C(N)=O)c1
inactive: [20] | [4] | [5] | [6] | [7] | [14] | [15] | [8] | [9] | [10] | [18]

CC(C)(C)NCC(O)COc1cccc2c1CCC(=O)N2 (stereo not given)
not listed: [1] | [11] | [12] | [15] | [16] | [17]
inactive: all other assays above

CC(C)(C)c1ccc(C(=O)CCCCl)cc1
inactive: [4] | [5] | [6] | [7] | [15] | [8] | [9] | [10] | [11] | [18] | [12]

CC(C)CC(O)Cc1ccccc1 (stereo not given)
not listed: [1] | [12] | [16] | [17]
inactive: all other assays above
